PLK1 inh: inhibitors of human PLK1 kinase | recombinant PLK1 kinase, TR-FRET peptide phosphorylation | hit rate 0.53% among 97,000 | inhibition, % at 10 µM;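 active = inhibition of 50% or more in the single-concentration screen; inactive = inhibition below 50%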
Pyk2 oligo antag: blocks oligomerization of human Pyk2 in cells; z-score (the deposit names both 25 µM and 10 µM); hit rate 0.83% among 99,000; AID 1347419; Q293 cells, Pyk2 FERM NanoBiT luminescence; hits give low values; Q14289;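 active = Z-score of -3 or lower, scaled per plate to the spread of control and sample wells; inactive = z-score above -3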;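 note: negative z-score means lost luminescence so less FERM oligomerization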
Target sequence (Q14289 whole entry, looked up): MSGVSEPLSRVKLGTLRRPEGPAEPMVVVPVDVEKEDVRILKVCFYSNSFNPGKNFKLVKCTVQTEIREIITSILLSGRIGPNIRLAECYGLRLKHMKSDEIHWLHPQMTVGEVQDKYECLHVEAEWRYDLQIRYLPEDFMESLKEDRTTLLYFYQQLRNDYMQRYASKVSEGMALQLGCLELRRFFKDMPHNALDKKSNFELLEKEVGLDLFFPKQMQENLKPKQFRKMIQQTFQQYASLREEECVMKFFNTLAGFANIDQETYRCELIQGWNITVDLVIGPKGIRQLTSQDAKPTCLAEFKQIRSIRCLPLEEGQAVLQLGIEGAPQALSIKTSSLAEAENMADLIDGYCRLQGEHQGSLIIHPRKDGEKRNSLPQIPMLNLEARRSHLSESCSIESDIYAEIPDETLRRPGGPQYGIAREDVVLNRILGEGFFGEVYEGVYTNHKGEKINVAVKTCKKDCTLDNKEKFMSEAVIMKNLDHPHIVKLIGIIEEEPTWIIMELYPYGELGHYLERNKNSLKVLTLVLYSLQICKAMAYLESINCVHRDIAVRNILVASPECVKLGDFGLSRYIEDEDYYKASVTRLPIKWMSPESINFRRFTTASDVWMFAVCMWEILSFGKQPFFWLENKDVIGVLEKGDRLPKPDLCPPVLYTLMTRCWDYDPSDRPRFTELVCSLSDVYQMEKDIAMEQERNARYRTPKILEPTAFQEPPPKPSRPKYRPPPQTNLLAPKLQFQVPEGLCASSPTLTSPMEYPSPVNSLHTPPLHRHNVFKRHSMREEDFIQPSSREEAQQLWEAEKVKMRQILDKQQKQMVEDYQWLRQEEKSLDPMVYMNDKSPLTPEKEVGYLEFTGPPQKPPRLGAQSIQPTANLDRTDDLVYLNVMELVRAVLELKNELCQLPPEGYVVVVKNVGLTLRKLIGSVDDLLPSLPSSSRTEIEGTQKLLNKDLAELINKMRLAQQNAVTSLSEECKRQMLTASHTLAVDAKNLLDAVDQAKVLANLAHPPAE
PLK1 PBD inh: Plk1 (human) PBD binding inhibition. hit rate 0.13% among 97,000. Plk1 PBD phosphopeptide binding, fluorescence polarization. inhibition, %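 (tested at about 20 µM)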. AID 693; in the data active = inhibition above about 34%, passing the limit was not always enough
PTPN22 inh 2: LYP (human) phosphatase inhibition | Q9Y2R2 | recombinant LYP catalytic domain, DiFMUP fluorescence | inhibition, % at 2 µM | hit rate 0.21% among 96,000 | AID 640;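 active = inhibition at 2 µM at or above a set limit, the screen mean plus 3 SD, cut at about 24% in these data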
LYP act: activators of human LYP (PTPN22) phosphatase; Q9Y2R2; recombinant LYP, DiFMUP fluorescence; 0 = plate median, 100 = signal doubled; activation, % at 2 µM; hit rate 0.11% among 96,000;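 active = activation at 2 µM above a set limit, the mean plus 5 SD, cut at about 37% in these data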
Each line names hits and unclear results; the compound was inactive in the other large screens. The list is not random: actives were taken first. Their share in the collection is about 1.7%.

COC(=O)c1ccccc1NC(=O)CSc1nc(NC(=O)c2ccccc2)c2c(C)c(C)oc2n1	none
O=C(Nc1cccc(Br)c1)c1ccc(Cl)c(S(=O)(=O)N2CCOCC2)c1	none
CCc1ccc(NC(=O)c2c(Cl)nc(C)c(Cl)c2C)cc1	none (no result: PLK1 inh, PLK1 PBD inh, PTPN22 inh 2, LYP act)
COc1cccc(OC)c1-c1nn2c(-c3ccccc3Cl)nnc2s1	Pyk2 oligo antag -3.02
CC(=O)Nc1ccc(C(=O)OCC(=O)Nc2ccccc2Sc2ccccc2)cc1	Pyk2 oligo antag -3.12 (no result: PLK1 inh, PLK1 PBD inh, PTPN22 inh 2, LYP act)
CCOC(=O)c1cn(-c2ccccc2)nc1-c1cccnc1	none (no result: PLK1 inh, PLK1 PBD inh, PTPN22 inh 2, LYP act)
Cc1cc(/C=C(\C#N)c2nc3ccccc3[nH]2)c(C)n1C	none (no result: PLK1 inh, PLK1 PBD inh, PTPN22 inh 2, LYP act)
Cc1[nH]nc(-c2ccc(OCc3cnn(-c4ccccc4)c3)cc2O)c1Oc1ccc(F)cc1	none
Cc1nc2ncnn2c(C)c1CCC(=O)Nc1csc(N)n1	none
O=C(CC1C(=O)NCCN1C(=O)Nc1ccccc1)Nc1ccc2c(c1)OCO2 (stereo not given)	none
CC(=O)Nc1ccc(S(=O)(=O)N2CCN(c3nc(NC4CCCC4)c4ccccc4n3)CC2)cc1	Pyk2 oligo antag -3
c1cncc(C2Nc3ccccc3-c3nc4ccccc4n32)c1 (stereo not given)	Pyk2 oligo antag -3.28
COc1ccc(CN2CCNC(=O)C2CC(=O)O)cc1OC (stereo not given)	none (no result: Pyk2 oligo antag)
O=c1c2ccccc2nc(SCc2cn3ccsc3n2)n1-c1ccccc1F	Pyk2 oligo antag -3.48
OC1(c2cccc(C(F)(F)F)c2)CCN(c2ncnc3c2[nH]c2ccc(F)cc23)CC1	none
CCOCCCNS(=O)(=O)c1ccc(OC)c(Cl)c1Cl	none
COC(=O)c1ccc(CN(C)S(=O)(=O)c2ccc(C)cc2)o1	none (no result: PLK1 inh, PLK1 PBD inh, PTPN22 inh 2, LYP act)
O=C(NCCCO)Nc1ccc2nc(-c3ccco3)c(-c3ccco3)nc2c1	PLK1 inh 52.1 (no result: Pyk2 oligo antag)
Nc1nncn1C(=O)c1cccs1	PLK1 inh 57.4
CCc1cc(=O)oc2c(C)c(OCC(=O)N3CCCc4ccccc43)ccc12	Pyk2 oligo antag -4.58
COc1ccc(OC)c(S(=O)(=O)N2CCN(C)CC2)c1	none (no result: PLK1 inh, PLK1 PBD inh, PTPN22 inh 2, LYP act)
Clc1ccccc1-c1nnc2sc(-c3ccccn3)nn12	none
O=C(Nc1nc2c(ccc3ccccc32)s1)c1ccco1	Pyk2 oligo antag -3.3
COc1cccc(OC)c1C(=O)OCC(=O)Nc1ccc(OC(F)(F)F)cc1	none
CN(C1CCCCC1)S(=O)(=O)c1ccc2c(c1)c(=O)c(C(=O)NCCN1CCCC1)cn2C	PLK1 inh 61.8 (no result: Pyk2 oligo antag, PTPN22 inh 2, LYP act)
O=C(Cc1cccs1)N(Cc1cccs1)C1(C(=O)NC2CCCC2)CCCCC1	Pyk2 oligo antag -3.4
CCOC(=O)N1CCN(c2ncnc3c2[nH]c2ccc(F)cc23)CC1	Pyk2 oligo antag -3.03
CC(=O)N(Cc1ccco1)C1(C(=O)NC2CCCCC2)CCCCC1	none
COC(=O)C1CN(S(=O)(=O)c2ccc(C)cc2)CCN1S(=O)(=O)c1ccc(C)cc1 (stereo not given)	Pyk2 oligo antag -3.7
O=C1CN(C(=O)COc2ccccc2)CCN1	PLK1 inh 61.4 (no result: Pyk2 oligo antag, PTPN22 inh 2, LYP act)
Brc1ccc2nc(CSc3ncn[nH]3)cn2c1	PTPN22 inh 2 83.4
CCc1ccccc1N1CCN(S(=O)(=O)c2cc(OC)ccc2OC)CC1	Pyk2 oligo antag -3.34
O=C(c1ccc(S(=O)(=O)N2CCC(c3nc4ccccc4s3)CC2)cc1)N1CCOCC1	none (no result: PLK1 inh, PLK1 PBD inh, PTPN22 inh 2, LYP act)
CCOC(=O)c1ccc(N2C(=O)c3n[nH]c(C)c3C2c2ccccc2)cc1 (stereo not given)	Pyk2 oligo antag -3.06
Cc1c(NC(=O)CN2CCN(C(c3ccccc3)c3ccccc3)CC2)c(=O)n(-c2ccccc2)n1C	Pyk2 oligo antag -3.52
C#CCn1c(=NC(=O)CN2C(=O)CCC2=O)sc2cccc(C)c21	PLK1 inh 62.4 (no result: Pyk2 oligo antag, PTPN22 inh 2, LYP act)
O=C(O)c1nc(N2CCOCC2)nc(N2CCOCC2)n1	none
COc1ccc(Nc2nc(NCc3ccco3)nc(N/N=C/c3ccccc3)n2)cc1	Pyk2 oligo antag -3.2
CCCCNC(=O)Nc1nnc(-c2ccc(Cl)cc2)o1	none
CCOC(=O)N1CCN(C2CC(=O)N(c3ccc(Oc4ccccc4)cc3)C2=O)CC1 (stereo not given)	none
COc1ccc(/C=C2/CCc3ccccc3C2=O)cc1OC	none (no result: PLK1 inh, PLK1 PBD inh, PTPN22 inh 2, LYP act)
CN1CCn2c1nc(N1CCOCC1)nc2=O	PTPN22 inh 2 30.8

Source: PubChem
